# An excerpt weighted towards active compounds, which were near 1.8% of everything screened.
# EWS-Fli inh = blocks EWS/Fli oncoprotein-driven transcription; 0.67% of 350,000 active; A673 NR0B1-luciferase reporter, viability-normalised; inhibition, % at 12.6 µM;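 active = mean inhibition of at least 50% after viability correction, with every replicate also passing that limit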;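 note: firefly luciferase signal divided by Alamar Blue viability fluorescence both relative to DMSO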
# LGR2 antag = inhibitors of bursicon-induced Drosophila LGR2 receptor cAMP signaling. HEK293 LGR2, CRE-luciferase, bursicon-stimulated, 4 h. inhibition, % at 9.99 µM. 0.35% of 380,000 active;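 active = drop in luminescence signal, shown as inhibition above about 50% in the replicate tests, limit read from the data, passing the limit was not always enough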;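 note: agonist challenge used bursicon conditioned medium at about half maximal strength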
# PAX8 inh HTS = lowers PAX8-driven luciferase in RMG-I cells. 1.2% of 360,000 active. AID 652154. RMG-I TPO-luciferase reporter, SteadyGlo, 24 h. inhibition, % at 12.6 µM;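 active = mean replicate inhibition at least 60% with every replicate also reaching 60%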;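 note: luciferase light reporting Pax8 driven TPO promoter activity; plate controls were median of neutral control wells for no effect and mitoxantrone controls for full effect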
# F508del corr = CFTR F508del correction in bronchial cells; CFBE cells, YFP halide quenching; stimulated with forskolin plus potentiator P3; % fluorescence drop versus neutral controls; activity (quench increase), % at 7.58 µM; 0.36% of 350,000 active; AID 720511;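 active = mean added fluorescence quench of at least 8% versus neutral control, with both replicates also reaching 8%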;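 note: cells transiently co-express mutant CFTR-F508del with the halide-sensitive YFP; corrector assay measuring rescue of mutant channel to the surface after 24 h compound exposure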
# * = called active by the depositor; ? = inconclusive; . = not tested or not shown.
SMILES,EWS-Fli inh,LGR2 antag,PAX8 inh HTS,F508del corr
C[C@@H]1CCCCO[C@H](CN(C)Cc2ccc(C(F)(F)F)cc2)[C@@H](C)CN([C@H](C)CO)C(=O)c2cc(NS(=O)(=O)c3ccc(F)cc3)ccc2O1,-9,1,-3,1
COc1ccccc1NC(=O)N1CCCCN2[C@@H](CO)[C@@H](c3ccc(-c4cccc(F)c4)cc3)[C@@H]2C1,-2,6,4,1
OC[C@@H](O)[C@@H](O)[C@H](O)[C@@H](O)CO,1,.,.,5
O=C(CCCN1C(=O)/C(=C/c2ccccc2Cl)SC1=S)Nc1cccnc1,.,10,81*,-4
CCCNC(=O)[C@@H]1[C@@H](CO)[C@@H]2Cn3c(ccc(-c4ccc(F)cc4)c3=O)[C@@H]2N1CC,7,-6,.,3
Cn1nnnc1SCC1=C(C(=O)O)N2C(=O)C(NC(=O)Cn3nc(C(F)F)cc3C3CC3)C2SC1 (configuration not stated),-7,26,-4,-1
CCOC(=O)N1CCN(C(=O)CSCC(=O)Nc2nc(-c3ccc(-c4ccccc4)cc3)cs2)CC1,4,51*,-3,2
O=C(C[C@H]1C=C[C@H](NC(=O)c2ccncc2)[C@H](CO)O1)Nc1ccccc1,-4,-6,.,-1
CC(C)=CCN(C(=O)C#Cc1ccccc1)[C@H](CO)c1ccccc1,42,.,105*,0
COc1cc(SC)ccc1C(=O)Nc1ncc(C)s1,81*,102*,84*,1
O=C(/C=C/c1cccc([N+](=O)[O-])c1)NCCSCc1ccc(Cl)cc1,58*,9,2,.
Nc1ccc2nc(-c3cccc(-c4nc5ccc(N)cc5[nH]4)c3)[nH]c2c1,0,1,-4,-2
COc1ccc(-c2n(Cc3ccccc3)c3ccccc3[n+]2Cc2ccccc2)cc1,44,27,89*,.
c1ccc(OCCSc2nnc3sc4ccccc4n23)cc1,60*,92*,.,-1
C[C@@H]1CCCCO[C@@H](CN(C)C(=O)Nc2ccc(F)cc2)[C@H](C)CN([C@@H](C)CO)C(=O)c2cc(NC(=O)Nc3ccc(C(F)(F)F)cc3)ccc2O1,2,5,78*,0
C[C@H]1CN([C@@H](C)CO)C(=O)c2cc(C#Cc3ccccc3F)cnc2O[C@@H]1CN(C)C(=O)Cc1ccccc1,2,7,.,3
C[C@@H]1CN([C@@H](C)CO)C(=O)c2cccc(NS(=O)(=O)c3ccc(F)cc3)c2O[C@@H]1CN(C)Cc1ccc(-c2ccccc2)cc1,22,16,75*,-13
O=C(/C=C/c1ccccc1[N+](=O)[O-])c1ccccc1Br,54*,?,78*,1
COc1ccc(S(=O)(=O)N(C)C[C@@H]2Oc3ccc(NC(=O)Nc4ccc(C(F)(F)F)cc4)cc3CC(=O)N([C@H](C)CO)C[C@H]2C)cc1,-17,-2,0,1
Cc1ccccc1NC1=C/C(=N\S(=O)(=O)c2cccs2)c2ccccc2C1=O,.,.,110*,.
CCCC(=O)Nc1nc(C)c(-c2csc(Nc3ccccc3OC)n2)s1,-2,2,2,3
Nc1nc(N)c2cc([N+](=O)[O-])ccc2n1,4,-10,19,-2
COc1ccc(CN(C)C[C@@H]2Oc3c(NC(=O)C4CCCCC4)cccc3C(=O)N([C@H](C)CO)C[C@@H]2C)cc1,8,18,16,0
C[C@@H]1CN([C@@H](C)CO)C(=O)c2cc(NS(=O)(=O)c3ccc(F)cc3)ccc2O[C@@H](C)CCCCO[C@H]1CN(C)Cc1ccc(C(F)(F)F)cc1,27,-11,97*,1
O=C(OC[C@@H]1[C@H]2c3ccccc3O[C@]1(CO)N=C1Sc3ccc([N+](=O)[O-])cc3C(=O)N12)c1ccccc1,-4,.,8,1
SMILES,EWS-Fli inh,LGR2 antag,PAX8 inh HTS,F508del corr
Cc1cc(C(F)(F)F)c(C#N)c(SCC(=O)Nc2nc3ccccc3s2)n1,46,36,-139,.
Cc1cccc(C)c1NS(=O)(=O)c1ccc(-c2cnc(C3CC3)o2)cc1,.,-4,92*,-1
Cc1cc(C)nc(SCc2nnc(SCC#N)n2-c2cccc(Cl)c2)n1,9,25,.,-5
COc1ccc(S(=O)(=O)Nc2ccc3c(c2)C(=O)N([C@@H](C)CO)C[C@@H](C)[C@@H](CN(C)C)OCCCC[C@@H](C)O3)cc1,.,-4,-7,-3
O=C(Nc1ccc(F)cc1)c1nn(-c2ccccc2)c(=O)cc1Cl,11,75*,19,0
OC[C@H]1O[C@@H](n2cnc3c(Nc4ccccc4)ncnc32)[C@H](O)[C@@H]1O,-40,10,-15,2
Cc1ccc(C)c(Nc2cc(C)nc(-c3ccccc3O)n2)c1,62*,4,13,4
CC(=O)c1c(C)[nH]c(C(=O)Nc2nc(-c3ccc(-c4ccccc4)cc3)cs2)c1C,2,91*,-34,.
COc1cccc(NC(=O)N(C)C[C@H]2Oc3cc(C#Cc4ccncc4)ccc3S(=O)(=O)N([C@H](C)CO)C[C@@H]2C)c1,19,14,.,2
O=C(C[n+]1cc(-c2ccc(Cl)cc2)n2c1CCC2)N1c2ccccc2Sc2ccccc21,.,8,70*,.
Cc1cccc(C(=O)n2c(=S)nc3cc(C)ccn32)c1,26,80*,-3,1
CCCC(=O)Nc1ccc2c(c1)C(=O)N(C)C[C@H](OC)[C@H](C)CN(Cc1cncnc1)[C@H](C)CO2,0,10,3,-1
Cc1c(S(=O)(=O)N2CCCC(C(=O)O)C2)cnn1C (configuration not stated),3,-2,8,-2
Cn1nnnc1Sc1ncnc2scc(-c3ccc(Cl)cc3)c12,46,57*,57,-8
N#C[C@H]1[C@@H](c2ccc(C#Cc3ccccc3F)cc2)[C@@H](CO)N1C(=O)C1CCCCC1,12,-2,82*,6
CCOc1cc(-c2nc3ccccc3s2)ccc1O,-25,-33,-65,1
Cc1ccc(C(=O)NC(NCc2ccccc2)C(Cl)(Cl)Cl)cc1 (configuration not stated),5,-1,145*,0
CN(C)c1nc2c(N)ncnc2n1C1OC(CO)C(O)C1O (configuration not stated),5,23,5,1
C[C@@H]1CCCCO[C@H](CN(C)Cc2ccncc2)[C@H](C)CN([C@@H](C)CO)C(=O)c2cc(NC(=O)NC3CCCCC3)ccc2O1,56*,-1,83*,1
Cc1cc(/C=C2\SC(=S)N(C)C2=O)c(C)n1-c1ccc(O)cc1,75*,64*,7,2
COc1ccc(S(=O)(=O)/N=C2/NC(=O)/C(=C/c3ccco3)S2)cc1,-8,11,70*,-1
COc1ccc2c3c(n(C)c2c1)[C@@H](CO)NCC31CCN(Cc2cc(-c3ccccc3)on2)CC1,-7,-18,23,2

# Assay outcomes deposited in PubChem by Broad Institute.
